Legend:
Experiment in all cases: PBM binding z-score (relative to random genomic background probes); higher = stronger binding; sequences stand for … in GC…GCGATTGACAGCGTAGAATGAAGG
[1] = system: RARb homodimer (NR concentration 270 nM)
Procedure, shortened: (§1)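 Ligand-free nuclear receptor dimers were applied to custom Agilent 4×180K protein-binding microarrays whose double-stranded probes carried direct-repeat seeds, single-nucleotide variants, half-site ablations and random human genomic background sequences in 34-nt variable regions. Incubation lasted 1 h. Binding z-scores were computed against the random background probes from regression-normalized fluorescence.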

[2] = system: RARg:RXRa (NR concentration 270 nM, RXRa partner concentration 90 nM)
Procedure, shortened: as §1

[3] = system: RARg homodimer (NR concentration 270 nM)
Procedure, shortened: as §1

[4] = system: RXRa DBDmut IVT, anti-RXR (DBD mutation: RXRa K156A/R161A, NR concentration 90 nM)
Procedure, shortened: as §1

[5] = system: RXRa homodimer (NR concentration 180 nM)
Procedure, shortened: as §1

[6] = system: THRa:RXRa (NR concentration 90 nM, RXRa partner concentration 90 nM)
Procedure, shortened: as §1

[7] = system: THRa homodimer (NR concentration 90 nM)
Procedure, shortened: as §1

[8] = system: VDR homodimer (NR concentration 270 nM)
Procedure, shortened: as §1

## TCTTGTAGATCAAAGGTTTAGAAAGCCGAAGCCT
[1]
  PBM binding z-score: -0.342
[2]
  PBM binding z-score: -0.312
[3]
  PBM binding z-score: -0.404
[4]
  PBM binding z-score: 0.516
[5]
  PBM binding z-score: 0.291
[6]
  PBM binding z-score: -0.356
[7]
  PBM binding z-score: -0.747
[8]
  PBM binding z-score: 0.0902

## CTACCAAGGTGAACAGGGTCGTTGATTACTATTC
[1]
  PBM binding z-score: 1.71
[2]
  PBM binding z-score: 1.51
[3]
  PBM binding z-score: 1.17
[4]
  PBM binding z-score: 1.08
[5]
  PBM binding z-score: 1.87
[6]
  PBM binding z-score: 2.87
[7]
  PBM binding z-score: 1.68
[8]
  PBM binding z-score: 1.92

## CCTGCTAGGTCAATGGTCACCTAAAGCAGCTCGC
[1]
  PBM binding z-score: 3.18
[2]
  PBM binding z-score: 3.72
[3]
  PBM binding z-score: 4.05
[4]
  PBM binding z-score: 2.07
[5]
  PBM binding z-score: 2.43
[6]
  PBM binding z-score: 2.78
[7]
  PBM binding z-score: 1.32
[8]
  PBM binding z-score: 0.427

## ACTAGCGGGCCAAGGGTCACTCAAGATTAGTCCG
[1]
  PBM binding z-score: 3.7
[2]
  PBM binding z-score: 3.9
[3]
  PBM binding z-score: 3.71
[4]
  PBM binding z-score: 0.364
[5]
  PBM binding z-score: 4
[6]
  PBM binding z-score: 2.62
[7]
  PBM binding z-score: -0.0687
[8]
  PBM binding z-score: 1.07

## TTACCAAGGTGAGCTGAAGTCGTTGATCCAACTC
[1]
  PBM binding z-score: -0.14
[2]
  PBM binding z-score: 0.0635
[3]
  PBM binding z-score: -0.108
[4]
  PBM binding z-score: -0.671
[5]
  PBM binding z-score: 0.0519
[6]
  PBM binding z-score: 0.821
[7]
  PBM binding z-score: -0.297
[8]
  PBM binding z-score: -0.905

## GCTAGCAGGCCATTTGGGTCACTTAATGACGGGC
[1]
  PBM binding z-score: 1.82
[2]
  PBM binding z-score: 0.913
[3]
  PBM binding z-score: 1.22
[4]
  PBM binding z-score: -0.0616
[5]
  PBM binding z-score: 0.684
[6]
  PBM binding z-score: 1.79
[7]
  PBM binding z-score: 0.181
[8]
  PBM binding z-score: 0.405

## GCTGCTAGGTCAGGTTAGTCAGCTAACGGGTACG
[1]
  PBM binding z-score: 2.62
[2]
  PBM binding z-score: 2.89
[3]
  PBM binding z-score: 3.82
[4]
  PBM binding z-score: 0.579
[5]
  PBM binding z-score: 1.17
[6]
  PBM binding z-score: 2.36
[7]
  PBM binding z-score: 0.56
[8]
  PBM binding z-score: 0.0703

## TCTCCGAGGACACGAAAGGTCAGAGCTCGACATC
[1]
  PBM binding z-score: 4.77
[2]
  PBM binding z-score: 4.91
[3]
  PBM binding z-score: 5.54
[4]
  PBM binding z-score: 1.34
[5]
  PBM binding z-score: 4.12
[6]
  PBM binding z-score: 4.36
[7]
  PBM binding z-score: 2.74
[8]
  PBM binding z-score: 1.31

## TTACCAAGGCGAAGGTCGTTGATCCCTCTGTAGA
[1]
  PBM binding z-score: 0.804
[2]
  PBM binding z-score: 0.317
[3]
  PBM binding z-score: 0.0659
[4]
  PBM binding z-score: 0.0625
[5]
  PBM binding z-score: 1.13
[6]
  PBM binding z-score: 1
[7]
  PBM binding z-score: 0.0881
[8]
  PBM binding z-score: 0.564

## CGAACCAGGTCAGAACAGGACAGTGAAGGATGAT
[1]
  PBM binding z-score: 2.14
[2]
  PBM binding z-score: 2.84
[3]
  PBM binding z-score: 3.33
[4]
  PBM binding z-score: 0.868
[5]
  PBM binding z-score: 2.06
[6]
  PBM binding z-score: 3.69
[7]
  PBM binding z-score: 0.812
[8]
  PBM binding z-score: 0.276

## AGAACGAGAGCACGCTGAGTTGATAGCAGAGTAG
[1]
  PBM binding z-score: -1.13
[2]
  PBM binding z-score: -0.185
[3]
  PBM binding z-score: 0.0866
[4]
  PBM binding z-score: -0.192
[5]
  PBM binding z-score: -0.166
[6]
  PBM binding z-score: -0.571
[7]
  PBM binding z-score: -1.24
[8]
  PBM binding z-score: -0.355

## CGAACTAGGCCAAGGACAGTGAATCTCCGCACGC
[1]
  PBM binding z-score: 0.591
[2]
  PBM binding z-score: -0.0156
[3]
  PBM binding z-score: 0.663
[4]
  PBM binding z-score: 0.163
[5]
  PBM binding z-score: -0.0922
[6]
  PBM binding z-score: 1.35
[7]
  PBM binding z-score: 0.94
[8]
  PBM binding z-score: -0.0931

## CCTAGTTGGTCAAGGTCATACACGCTATAGGTAC
[1]
  PBM binding z-score: 4.18
[2]
  PBM binding z-score: 4.12
[3]
  PBM binding z-score: 4.33
[4]
  PBM binding z-score: 2.53
[5]
  PBM binding z-score: 4.46
[6]
  PBM binding z-score: 4.03
[7]
  PBM binding z-score: 3.75
[8]
  PBM binding z-score: 4.48

## GCTAGCAGGCCATTCGGGTCACTCAATGACGGGC
[1]
  PBM binding z-score: 2.3
[2]
  PBM binding z-score: 1.85
[3]
  PBM binding z-score: 1.92
[4]
  PBM binding z-score: 0.641
[5]
  PBM binding z-score: 1.81
[6]
  PBM binding z-score: 3.09
[7]
  PBM binding z-score: 1.75
[8]
  PBM binding z-score: 1.2

## CGTCCAAGGTCAAAGCTAGGTCAGTGAAAGCATT
[1]
  PBM binding z-score: 5.03
[2]
  PBM binding z-score: 7.9
[3]
  PBM binding z-score: 7.36
[4]
  PBM binding z-score: 4.1
[5]
  PBM binding z-score: 6.47
[6]
  PBM binding z-score: 4.57
[7]
  PBM binding z-score: 2.86
[8]
  PBM binding z-score: 3.7

## ATCTCTAGGTAAGACTTAGTTCAGTGAAGAACGC
[1]
  PBM binding z-score: 1.05
[2]
  PBM binding z-score: 0.21
[3]
  PBM binding z-score: 0.357
[4]
  PBM binding z-score: 0.325
[5]
  PBM binding z-score: 0.128
[6]
  PBM binding z-score: 0.798
[7]
  PBM binding z-score: 0.858
[8]
  PBM binding z-score: 0.617

## TCTTGTAGATCGAAGGTTAAGAAAGCCGAAGCCT
[1]
  PBM binding z-score: 0.0841
[2]
  PBM binding z-score: 0.243
[3]
  PBM binding z-score: -0.136
[4]
  PBM binding z-score: 0.423
[5]
  PBM binding z-score: 0.859
[6]
  PBM binding z-score: 0.418
[7]
  PBM binding z-score: -0.559
[8]
  PBM binding z-score: -0.284

## TCTCGGAGGACACGAAATGTCAGAGCTCGACATC
[1]
  PBM binding z-score: 1.04
[2]
  PBM binding z-score: 0.897
[3]
  PBM binding z-score: 1.7
[4]
  PBM binding z-score: 0.78
[5]
  PBM binding z-score: 0.302
[6]
  PBM binding z-score: 1.54
[7]
  PBM binding z-score: 0.334
[8]
  PBM binding z-score: -0.342

## GCTAGTTGGTCTGTAAAAGGTCACACACCGGTCG
[1]
  PBM binding z-score: 5.02
[2]
  PBM binding z-score: 5.01
[3]
  PBM binding z-score: 4.62
[4]
  PBM binding z-score: 0.681
[5]
  PBM binding z-score: 5.65
[6]
  PBM binding z-score: 3.52
[7]
  PBM binding z-score: 1.78
[8]
  PBM binding z-score: 1.81

## CCTACTGGGGCAGAAAGGTTACCATACCATCCGG
[1]
  PBM binding z-score: 2.22
[2]
  PBM binding z-score: 1.62
[3]
  PBM binding z-score: 1.59
[4]
  PBM binding z-score: -1.01
[5]
  PBM binding z-score: 1.56
[6]
  PBM binding z-score: 0.807
[7]
  PBM binding z-score: -0.439
[8]
  PBM binding z-score: -0.187

## TAGCCTAGGTCATGCGGACCAGTATAGTGTCGGC
[1]
  PBM binding z-score: 2.76
[2]
  PBM binding z-score: 3.99
[3]
  PBM binding z-score: 4.25
[4]
  PBM binding z-score: 0.668
[5]
  PBM binding z-score: 3.05
[6]
  PBM binding z-score: 2.84
[7]
  PBM binding z-score: 1.12
[8]
  PBM binding z-score: -0.0352

## GTAGACAGGTGAAACGCAGGTAACTCAGGGTGGC
[1]
  PBM binding z-score: 0.348
[2]
  PBM binding z-score: 0.896
[3]
  PBM binding z-score: 0.286
[4]
  PBM binding z-score: -0.661
[5]
  PBM binding z-score: 0.743
[6]
  PBM binding z-score: 1.43
[7]
  PBM binding z-score: -0.349
[8]
  PBM binding z-score: -0.271

## TAGCCTGGGTCAGATCGGGCCAGTATACGCTATA
[1]
  PBM binding z-score: 1.61
[2]
  PBM binding z-score: 2.42
[3]
  PBM binding z-score: 2.86
[4]
  PBM binding z-score: -1.34
[5]
  PBM binding z-score: 1.46
[6]
  PBM binding z-score: 4.11
[7]
  PBM binding z-score: -0.483
[8]
  PBM binding z-score: -1.02

## TCTAGTTGGTCAAAGGTCACACACTCGAAATGCG
[1]
  PBM binding z-score: 5.02
[2]
  PBM binding z-score: 7.09
[3]
  PBM binding z-score: 6.36
[4]
  PBM binding z-score: 2.05
[5]
  PBM binding z-score: 7.71
[6]
  PBM binding z-score: 4.06
[7]
  PBM binding z-score: 1.95
[8]
  PBM binding z-score: 2.94

## CGCCCAAGGTCAAAGGTCAGTGAAGAGATGACGG
[1]
  PBM binding z-score: 5.66
[2]
  PBM binding z-score: 8.68
[3]
  PBM binding z-score: 8.27
[4]
  PBM binding z-score: 3.9
[5]
  PBM binding z-score: 10
[6]
  PBM binding z-score: 4.83
[7]
  PBM binding z-score: 2.31
[8]
  PBM binding z-score: 3.24

## GCTGCAAGGTCAGGTTGGTCAGCTAACGGGTACG
[1]
  PBM binding z-score: 3.9
[2]
  PBM binding z-score: 4.56
[3]
  PBM binding z-score: 5.49
[4]
  PBM binding z-score: 2.04
[5]
  PBM binding z-score: 3.72
[6]
  PBM binding z-score: 3.26
[7]
  PBM binding z-score: 1.48
[8]
  PBM binding z-score: 1.23

## CGTGAAAGTTCAACTAAGGTAACGTAAAGCACGC
[1]
  PBM binding z-score: 4.13
[2]
  PBM binding z-score: 5.55
[3]
  PBM binding z-score: 6.12
[4]
  PBM binding z-score: 4.76
[5]
  PBM binding z-score: 4.3
[6]
  PBM binding z-score: 5.32
[7]
  PBM binding z-score: 1.64
[8]
  PBM binding z-score: 3.71

## TAGCCTAGGTCATTCGGCCAGTATAGTACGCATC
[1]
  PBM binding z-score: 3.12
[2]
  PBM binding z-score: 3.81
[3]
  PBM binding z-score: 4.13
[4]
  PBM binding z-score: 1.7
[5]
  PBM binding z-score: 2.52
[6]
  PBM binding z-score: 2.66
[7]
  PBM binding z-score: 0.61
[8]
  PBM binding z-score: 1.6
